Out of some 340,000 compounds screened, about 2,100 (0.62%) were called active.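 Rule for the calls: active = first-screen hits whose inhibition reached a set limit at any dose in the follow-up dose series; inconclusive = inhibition above the set first-screen limit but never retested; inactive = the rest.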 A selection follows. Measured potencies and affinities stand elsewhere.

The target in this assay is Rac GTPase-activating protein 1 (Homo sapiens) (UniProt Q9H0H5). The assay can be described thus: MgcRacGAP GTPase-activating activity inhibitors, confirmation, biochemical, ADP Hunter fluorescence, primary and confirmatory (AID 624330).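 Note: fluorescence reports GDP produced by GAP-driven GTP hydrolysis.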 To be noted: MgcRacGAP-stimulated Rac1 GTP hydrolysis, at 30 µM, stronger effect = higher value, GST-tagged Rac1 F28L mutant substrate.
Sequence of Rac GTPase-activating protein 1 (Homo sapiens) (Q9H0H5 whole entry, looked up): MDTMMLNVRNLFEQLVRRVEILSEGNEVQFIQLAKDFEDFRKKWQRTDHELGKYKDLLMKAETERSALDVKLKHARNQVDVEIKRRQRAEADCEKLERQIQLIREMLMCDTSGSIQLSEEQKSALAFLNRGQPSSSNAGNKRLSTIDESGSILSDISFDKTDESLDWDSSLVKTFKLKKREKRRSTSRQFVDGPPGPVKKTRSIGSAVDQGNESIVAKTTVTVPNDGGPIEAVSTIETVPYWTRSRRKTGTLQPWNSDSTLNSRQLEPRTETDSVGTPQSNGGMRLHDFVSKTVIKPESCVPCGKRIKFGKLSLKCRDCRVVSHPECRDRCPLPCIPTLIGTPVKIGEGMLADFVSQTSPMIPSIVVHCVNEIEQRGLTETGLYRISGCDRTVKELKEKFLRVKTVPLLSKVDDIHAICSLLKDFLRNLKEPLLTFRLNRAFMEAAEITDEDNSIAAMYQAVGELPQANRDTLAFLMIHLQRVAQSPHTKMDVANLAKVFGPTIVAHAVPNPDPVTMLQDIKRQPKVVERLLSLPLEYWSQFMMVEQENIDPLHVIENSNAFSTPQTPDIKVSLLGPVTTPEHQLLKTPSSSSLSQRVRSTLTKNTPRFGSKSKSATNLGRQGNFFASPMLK
`CC(O)Cn1c(N2CCCC2)nc2c1c(=O)[nH]c(=O)n2C` (configuration not stated): the inhibition (usually the relative decrease from the control value, in per cent) was 4.91% (inactive).

Take `Cc1nc2ccc(-c3nc4cc(N)ccc4o3)cc2[nH]1`: the inhibition is 4.01% (inactive).

On to `c1cncc(-c2nc3ccccc3[nH]2)c1`, for which the inhibition was 3.11% (inactive).

Take `Clc1ccc(-c2nc3ccncc3[nH]2)cc1`: the inhibition was -13.9% (inactive).

For `Cc1nc2ccc(-c3nc4ccccc4[nH]3)cc2[nH]1`, the inhibition was 22.2% (inactive).

As to `O=[N+]([O-])c1ccc2nc(-c3ccc(Cl)cc3)[nH]c2c1`, the inhibition is 9.26% (inactive).

For `c1cncc(-c2nc3cc4ccccc4cc3[nH]2)c1`, the inhibition was 21.6% (inactive).

In the case of `O=[N+]([O-])c1ccc2nc(C3CCCCC3)[nH]c2c1`, the inhibition is 6.17% (inactive).

Regarding `Cc1ccc2nc(C3CCCCC3)[nH]c2c1`, the inhibition is 9.42% (inactive).

For `C=CCNC(=S)NNC(=O)c1ccc2c(c1)OCO2`, the inhibition is 4.79% (inactive).

Turning to `CC(NC(=O)C(=O)N1CCOCC1)C(c1cccs1)N1CCN(c2ccccc2)CC1` (configuration not stated), the inhibition is 11% (inactive).

Regarding `CC1CCCN(C(=O)C2CCN(S(=O)(=O)c3ccc4c(c3)CC(C)N4C(=O)C3CC3)CC2)C1` (configuration not stated), the inhibition is -0.15% (inactive).

On to `COc1ccc(CNC(=O)C(NS(=O)(=O)c2ccc3c(c2)CCCN3C(C)=O)C(C)C)cc1` (configuration not stated), for which the inhibition was 6.24% (inactive).

Regarding `COc1cccc(CNC(=O)CCS(=O)(=O)c2ccc3c(c2)NC(=O)CS3)c1`, the inhibition is 6.72% (inactive).

On to `O=C1c2ccccc2NC(c2ccccn2)N1c1ccccc1F` (configuration not stated), for which the inhibition is 6.7% (inactive).

On to `O=C(NC1CCCCC1)c1cc(S(=O)(=O)N2CCCC2)ccc1Cl`, for which the inhibition was 9.3% (inactive).

With `CCOC(=O)COc1nc(OC)nc(N2CCOCC2)n1`, the inhibition is 13% (inactive).

Turning to `Nc1ccc2nc(-c3cccc(-c4nc5ccc(N)cc5[nH]4)c3)[nH]c2c1`, the inhibition is 25.9% (inactive).

For `Nc1ccc2nc(C(F)(F)F)[nH]c2c1`, the inhibition is 7.12% (inactive).

For `Nc1ccc(-c2nc3ccccc3[nH]2)cc1`, the inhibition is 8.27% (inactive).

`Nc1cccc(-c2nc3ccccc3[nH]2)c1`: the inhibition is 8.22% (inactive).

For `O=C(OCC(=O)N1CCN(C(=O)c2ccco2)CC1)c1sc2cc(F)ccc2c1Cl`, the inhibition is 3.78% (inactive).

Consider `COC(=O)c1ccc(C(=O)OC)c(NC(=O)CN(C)Cc2cccc(Cl)c2Cl)c1`, for which the inhibition was 5.99% (inactive).

Consider `Cc1nc2cc3nc(C)sc3cc2s1`, for which the inhibition is 10.8% (inactive).

With `O=C(Cc1ccc(Cl)cc1)N/N=C/c1cccc(O)c1`, the inhibition is -4.31% (inactive).

Take `O=C(CCc1ccc(O)cc1)NN=Cc1ccc2c(c1)OCO2`: the inhibition is 28.7% (inactive).

Regarding `O=C(Cc1ccc(Cl)cc1)N/N=C/c1ccccc1`, the inhibition is 3.03% (inactive).

For the compound `COc1ccc(CCC(=O)N/N=C/c2ccc3c(c2)OCO3)cc1`, the inhibition is 4.06% (inactive).

Consider `O=C(CCC(=O)OCc1ccc([N+](=O)[O-])cc1)Nc1ccc(F)cc1`, for which the inhibition is 4.88% (inactive).

On to `O=C(CC(c1ccccc1)c1ccccc1O)NCCN1CCOCC1` (configuration not stated), for which the inhibition is -6.2% (inactive).

Take `Nc1ccccc1-n1c(=O)n(Cc2ccccc2F)c(=O)c2[nH]cnc21`: the inhibition was 3.12% (inactive).

Turning to `C=CCn1c(SCc2cc(=O)n3cc(C)ccc3n2)nnc1-c1cccc(C)c1`, the inhibition is 8.24% (inactive).

Regarding `CSCC[C@H](NC(=O)OC(C)(C)C)C(=O)N1CCC(C(=O)NCC(=O)Nc2ccc(C)cc2)CC1`, the inhibition was -4.04% (inactive).

Regarding `COCCNC(=O)c1ccc(-c2csc(C)n2)cc1`, the inhibition is 3.59% (inactive).

As to `C[C@@H]1CN([C@H](C)CO)C(=O)c2cc(Br)cnc2O[C@@H]1CN(C)C(=O)C1CCOCC1`, the inhibition was 8.56% (inactive).

Regarding `CNc1nnc(-c2cccc(N(C)C)c2)s1`, the inhibition is 4.36% (inactive).

Regarding `CNc1nnc(-c2ccncc2)s1`, the inhibition was 6.68% (inactive).

Consider `Cc1cc(OCC(=O)NCC2CCC(C(=O)O)CC2)c2c(C)c(Cc3ccccc3)c(=O)oc2c1` (configuration not stated), for which the inhibition was 1.13% (inactive).

Consider `CCCc1cc(=O)[nH]c(SCC(=O)NC)n1`, for which the inhibition is 2.55% (inactive).

As for `CCCCNC(=O)c1ccc(CS(=O)(=O)c2ccc(OC)cc2)o1`, the inhibition was -10.9% (inactive).

On to `CCOc1ccc(S(=O)(=O)Nc2ccc(C(=O)NCC(c3ccc(OC)cc3)N3CCOCC3)cc2)cc1` (configuration not stated), for which the inhibition was 5.24% (inactive).

As for `COc1ccc(CN2CCC(=O)N(CCO)CC2)cc1OC`, the inhibition was 7.88% (inactive).

With `O=C(c1ccco1)N1CCN(Cc2cn[nH]c2-c2ccc(F)cc2F)CC1`, the inhibition is -5.62% (inactive).

On to `Cn1c(=O)[nH]c(Nc2ccc(F)cc2)c([N+](=O)[O-])c1=O`, for which the inhibition is 8.12% (inactive).

On to `Cn1c(=O)[nH]c(Nc2ccccc2)c([N+](=O)[O-])c1=O`, for which the inhibition is 5.65% (inactive).

In the case of `Cc1ccc(C(=O)NCCCNC(=O)c2ccco2)cc1`, the inhibition was 4.3% (inactive).

Take `CN(CC(=O)Nc1c(Cl)cccc1Cl)C(=O)C1CCN(C(=O)Nc2ccccc2)CC1`: the inhibition was -1.59% (inactive).

With `COc1ccccc1CCC(=O)OCC(=O)Nc1ccc(C(N)=O)cc1`, the inhibition is -2.01% (inactive).

In the case of `Cc1ccc(S(=O)(=O)N2CCCCC2)cc1NC(=O)CSc1nc(N)cc(=O)[nH]1`, the inhibition is 4.78% (inactive).

Turning to `Cc1c(-c2ccccc2)sc(Br)c1C(=O)N1CCOCC1`, the inhibition was 2.64% (inactive).

Regarding `COC(=O)c1c(N)sc(C(=O)N2CCOCC2)c1C`, the inhibition is 8.37% (inactive).

For the compound `Cc1ccc(N(C(C)C(=O)O)S(=O)(=O)c2cccnc2)cc1` (configuration not stated), the inhibition is 4.39% (inactive).

With `O=C1ON=C(c2ccccc2)/C1=C\c1ccco1`, the inhibition is 19.1% (inactive).

Consider `Cc1ccc(C2=NOC(=O)/C2=C\c2ccccc2)cc1`, for which the inhibition is 8.59% (inactive).

Consider `Cc1ccc(C2=NOC(=O)/C2=C\C=C\c2ccccc2)cc1`, for which the inhibition is 6.67% (inactive).

As for `COc1cc([N+](=O)[O-])ccc1-c1ccc(/C=C2\C(=O)ON=C2c2ccccc2)o1`, the inhibition is 25% (inactive).

For `COc1ccc(/C=C2\C(=O)ON=C2c2ccccc2)cc1`, the inhibition is 24.6% (inactive).

Take `CN(C)/C=C1\C(=O)ON=C1c1ccccc1`: the inhibition was 11.7% (inactive).

For `O=C1ON=C(c2ccccc2)/C1=C/c1ccc(-c2ccccc2[N+](=O)[O-])o1`, the inhibition was 7.69% (inactive).

With `O=C1ON=C(c2ccccc2)/C1=C/c1cccnc1`, the inhibition is 3.82% (inactive).

In the case of `Cc1ccc(CNS(=O)(=O)NCc2ccc(Cl)cc2)cc1`, the inhibition was 0.28% (inactive).

Consider `COc1ccc(N2CCN(C(=O)COC(=O)CCS(=O)(=O)c3ccc(C)cc3)CC2)cc1`, for which the inhibition was 20.8% (inactive).
